Screening data from PubChem.
Pf Dd2 inh: qHTS Primary assay for Inhibitors of Plasmodium falciparum Dd2 growth in vitro | Potency, µM (highest dose often 28.9 µM), without a hit: at the top dose activity, negative = inhibition, usual class: inhibitors | P. falciparum Dd2 growth, SYBR Green, 72 h | actives 4.3% (n = 120,000) | AID 1347417, 2020; active = well fitted inhibition curve with a large enough effect;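 also: plate controls were DMSO vehicle for no effect and reference drug for full effect; nearly all actives have a fitted effect of over 65% in size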
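Readout: SYBR Green fluorescence, 485 nm excitation, 535 nm emission, after ~16 h lysis at 37C. Before that, Dd2-infected red cells (2.5% hematocrit) grew 72 h with compound, 29 uM top final concentration.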
* marks the source's active call; other numbers are inactive results; i = inactive; [ ] = another dose, or the depositor's remark. This excerpt belongs to a sample that is enriched for hits. Potency is read from the fitted curve at half-maximal effect.

SMILES	Pf Dd2 inh
CN(Cc1cnn(-c2ccc(F)cc2)c1)C(=O)c1cn(Cc2cccc3ccccc23)nn1	-3%
Cc1cccc(-n2cc(CN3CC[C@H](CO)[C@@H](O)C3)cn2)c1	-23%
CCc1nc(-c2nnn3c2COC(c2ccc(OC)cc2)C3)no1 (configuration not stated)	i
Cc1ccc(NC(=O)C2CCN(S(=O)(=O)c3c(C)noc3C)CC2)cc1C	-9%
COc1ccccc1OC1(C(=O)O)CCN(Cc2cnn(C(C)C)c2)CC1	-3%
CCCc1ccc(S(=O)(=O)N2C[C@@H](F)C[C@H]2C(=O)N2CCc3ccccc3C2)cc1	-8%
O=S1(=O)c2ccccc2N(Cc2ccccc2)c2ccccc21	i
COc1ccccc1CCN1Cc2cc(NC(=O)Cc3cccs3)ccc2OC(C)C1=O (configuration not stated)	11µM*
CN1CCCN(S(=O)(=O)c2cccc(Cl)c2)c2ccccc21	11µM*
COc1ccc(CNC(=O)c2ccc3c(c2)N(Cc2ccccc2)CCS3)cc1	-6%
COc1cc(CNC2CCCCC2)ccc1OCC(O)CN1CCSCC1 (configuration not stated)	-14%
Cc1ccc(Cl)cc1N1CCN(C(=O)C2CCN(S(=O)(=O)c3cccc4nonc34)CC2)CC1	6.3µM*
O=C(c1ccc(F)cc1)n1nc(-c2ccccc2)nc1NCc1ccco1	32%
Cc1ncc2c(c1CNC(=O)c1ccccc1OC(F)F)CCNC2	-6%
CCS[C@H]1CCN2C(=O)c3ccccc3NC(=O)[C@H]12	4%[44.1 µM]
CCNC(=O)N1CCC(Cc2ncc(C)n2C(C)C)C1 (configuration not stated)	8%
Cc1noc(-c2cn(C3CCN(C(=O)c4cccn4C)C3)nn2)n1 (configuration not stated)	i
CC(C)c1nc2nccc(-c3cccs3)n2n1	i
Cc1ccc(CNC(=O)C2N(C(C)C)C(=O)C23CCCC3)o1 (configuration not stated)	6%
COc1ccc(CN2CC[C@@](C)(O)[C@H](N3CCCC3)C2)cc1	21%[5.79 µM]
COC[C@H]1C[C@@H](NC(=O)c2ccc(Cl)cc2)[C@H](O)[C@@H]1O	9%[44.1 µM]
COCCC(=O)N1CCC(N2C(=O)C3(CCCCC3)C2c2ccccc2)CC1 (configuration not stated)	-28%
CC(C)CCNC(=O)c1cnc2c(c1)N([S+](=O)([O-])c1cccnc1)CCC2	-15%[44.1 µM]
O=C(NCc1cccnc1)c1nc(-c2ccc(F)cc2)c2cnccn12	-5%
CCc1ccc(CN2C[C@@H]3C(=O)N(CCOC)C(=O)[C@@H]3C2)cc1	17%
SMILES	Pf Dd2 inh
C=CCc1cc(-c2c(-c3ccccc3)ncn2CCCO)cc(OC)c1O	i
COc1cccc(-c2ccc3c(N)c(C(=O)Nc4cc(F)ccc4F)sc3n2)c1	43%[5.79 µM]
COc1cccc(C2C(C(=O)Nc3ccccc3OC)=C(C)Nc3nc4ccccc4n32)c1 (configuration not stated)	7.1µM*
COc1cccc(-c2nc3c(c(SCC(=O)Nc4cccc(C)c4C)n2)Cc2c(CO)cnc(C)c2O3)c1	52%
CCOC(=O)C1CCN(C(=O)c2cc3sc(C)cc3n2C)CC1	-4%
CN1CCOC[C@H]2CCN(C(=O)c3cccs3)C[C@H]21	i
COc1cccc(CNC(=O)C2CCN(C(=O)c3ncn4c3COC(c3ccc(C)cc3)C4)CC2)c1 (configuration not stated)	i
CCOC(=O)c1c(NC(=O)COc2ccc(OC)cc2)sc(C(=O)N(CC)CC)c1C	11µM*
CCc1noc(-c2cn(C3CCCN(C(=O)c4ccc(F)c(F)c4)C3)nn2)n1 (configuration not stated)	i
COc1ccc(C)cc1Nc1c2c(nc3nc(-c4cccs4)nn13)CCCC2	47%[0.594 µM]
COC(=O)c1ccc2nc(CO[C@H]3CN(Cc4cccnc4)C[C@H]3F)[nH]c2c1	-21%[44.1 µM]
Cc1ccc(C2=NC3(CCN(C(=O)Cc4ccccc4Cl)CC3)ON2)cc1	11µM*
CCN1C(=O)COC[C@@H]1[C@H](O)c1ccc(NC(=O)COC)cc1	14%[44.1 µM]
CC(C)C(=O)N1CCC(N2C(=O)C3(CCCC3)C2c2ccccc2)CC1 (configuration not stated)	-6%
CCn1cc(S(=O)(=O)c2cc(C)cc(C)c2)c(=O)c2cc(F)c(N3CCCCC3)cc21	-16%
